Assay outcomes: PubChem, National Center for Advancing Translational Sciences (NCATS)
TDP1 cell noCPT – qHTS for Inhibitors of human tyrosyl-DNA phosphodiesterase 1 (TDP1): qHTS in cells in absence of CPT; hit rate 15% among 420,000; AID 686978, 2013; Potency, µM (highest dose often 46.2 µM), inactives show top-dose activity change, negative = growth inhibition, actives largely listed as inhibitors; DT40 Tdp1-/- hTDP1 cells, no CPT, ATP luminescence, 48 h; further: potency means the concentration at half of the fitted maximal effect; nearly all actives have a fitted effect of over 55% in size
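Seeded 400 DT40-hTDP1 cells/well (vehicle DMSO, no 20 nM CPT); pinned compounds; ≥48 hr at 37 °C; CellTiter-Glo luminescence as viability measure.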
IL-1B inflam inh – inhibitors of inflammasome signaling (IL-1 beta secretion) | THP-1 LPS/ATP IL-1B secretion, AlphaLISA, 16 h; hits give low values | activity change, % at 57.5 µM | hit rate 4.7% among 360,000 | AID 743279; in the data active means activity change below about -50%; inconclusive means mostly about -30% to -49%
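Secreted IL-1B measured by AlphaLISA bead assay after 16 h compound exposure of THP-1 cells; compounds (final up to 57.5 uM) added 1 h before LPS (250 ng/mL) and ATP (1.25 mM) stimulation; lower signal means less secretion.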
HT1080 IDH1KD tx – kills HT-1080 cells with IDH1 knockdown; hit rate 2% among 360,000; Potency, µM (top dose mostly 46.1 µM), for inactives: at the top dose activity, negative = toxicity, most hits filed as cytotoxic; AID 686971; HT-1080 IDH1 knockdown viability, ATP luminescence, 48 h;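 further: potency means the concentration at half of the fitted maximal effect; 0% = DMSO wells and -100% = cell-free medium wells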
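% activity derives from luminescence (CellTiter-Glo), normalised to DMSO and no-cell wells. HT-1080-IDH1KD cells, 750/well, had 48 h compound exposure at 37 °C.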
HT1080NT lethal – kills 2HG-producing HT-1080-NT fibrosarcoma cells; Potency, µM (top dose mostly 46.1 µM), for inactives: at the highest dose activity, negative = less viability, most hits filed as cytotoxic; hit rate 1.6% among 360,000; HT-1080-NT fibrosarcoma viability, CellTiter-Glo ATP luminescence, 48 h;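 further: NT is the 2HG producing partner of a matched IDH1 knockdown line; potency means the concentration at half of the fitted maximal effect; 0% = DMSO-treated cells and -100% = media-only wells without cells; nearly all actives have a fitted effect of over 55% in size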
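HT-1080-NT fibrosarcoma cells (2HG-overproducing), 750 cells/well in RPMI with 5% FBS, dosed after 2 h and incubated 48 h at 37C. CellTiter-Glo luminescence normalized to DMSO and no-cell wells; concentration-response curves fitted and classed.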
DT40 TDP1 CPT – growth inhibition of DT40 Tdp1-/-;hTDP1 cells with camptothecin (screen for TDP1 inhibitors) | chicken DT40 Tdp1-/-;hTDP1 cells + 20 nM CPT, ATP luminescence, 48 h | Potency, µM (top dose mostly 46.2 µM), without a hit: at the highest dose activity change, negative = growth inhibition, most hits filed as inhibitors | hit rate 12% among 420,000 | AID 686979; further: potency means the concentration at half of the fitted maximal effect; nearly all actives have a fitted effect of over 55% in size
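Chicken DT40 Tdp1-/- cells complemented with human TDP1, 400 cells/well, exposed to compounds plus 20 nM camptothecin for at least 48 h at 37 C; viability read as ATP content by CellTiter-Glo luminescence.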
Starred values were filed as active, the others as inactive; u = inconclusive; x = no result given; ! = repeats disagree; [ ] = another dose, or the depositor's remark. In the library only some 19% were active in any assay of this set; here they are far more common. Unless noted, the call rests on the fitted dose curve; in most records, active means well fitted curve in the direction sought with a large enough effect; inconclusive means small, poorly fitted or top-dose-only effect, or another doubt; inactive means no such curve, though single readings can be large; an effect the other way counts as inactive or inconclusive. Unless noted, on the % scale 0 is the no-effect control and ±100 the full control effect.

SMILES	TDP1 cell noCPT	IL-1B inflam inh	HT1080 IDH1KD tx	HT1080NT lethal	DT40 TDP1 CPT
CCn1nnnc1SCC(=O)N(C1CCCCC1)C1CCCCC1	11µM*	-2	-1%	0%	10µM*
N#Cc1cccc(S(=O)(=O)NCCOc2ccccc2F)c1	-14%	2	-6%	0%	-6%
COc1cccc(CNC(C)(C)CO)c1OCc1ccc(Cl)cc1	u	-57*	-7%	-12%	-20%
Cc1ccc(C)c(NC(=S)Nc2cccc3cnccc23)c1	16µM*	32	-7%	u	15µM*
Cc1cccc(Nc2nc(-c3ccccn3)cs2)n1	6.5µM*	41	0.35µM*	0.32µM*	5.2µM*
CCC(=O)N1CCc2cc(S(=O)(=O)N3CCc4ccccc4C3)ccc21	-26%	15	7%	14%	u
O=C(N=Nc1c(O)[nH]c2ccc(F)cc12)c1ccc(NS(=O)(=O)c2cccs2)cc1	10%	13	14%	1%	33%
O=C(CN1CCc2cc3c(cc2C1)OCCCO3)Nc1c(F)cccc1F	u	-11	-6%	-7%	23µM*
CCOc1ccc(CNC(=O)C2CCCN(c3nn4cc(-c5ccc(F)cc5)nc4s3)C2)cc1 (stereo unspecified)	23µM*	x	x	x	21µM*
O=C(NNC(=S)NC(=O)c1cccs1)c1ccc(NC(=O)c2ccccc2)cc1	u	-5	-14%	-20%	26µM*
Cc1ccc(S(=O)(=O)NCCC(=O)Nc2ccncc2)cc1C	u	-1	-3%	-16%	u
CC(C)(C)OC(=O)[C@H](CCCCN)NC(=O)c1[nH]cnc1C(=O)N[C@@H](Cc1ccccc1)C(=O)OCc1ccccc1	-22%	24	7%	6%	u
O=C(NC(Nc1nc2ccc([N+](=O)[O-])cc2s1)(C(F)(F)F)C(F)(F)F)c1cccnc1	2.3µM*	-70*	13µM*	9.2µM*	3.7µM*
CCOC(=O)Cn1c(=O)n(C2CCCCC2)c2nc(-c3cccc(C)c3)nc(C(N)=O)c21	-6%	x	x	x	u
CC(C)Cn1nc(C(=O)NCc2ccccc2CN2CCCC2)c2ccccc2c1=O	u	u	0%	-1%	u
COc1ccc(NC(=O)N(C)[C@H]2C[C@H]3c4[nH]c5ccc(-c6ccc(OC)cc6)cc5c4CCN3C[C@H]2[C@H](C)O)cc1	u	u	16µM*	23µM*	u
O=C(OCc1nnc(-c2ccc([N+](=O)[O-])cc2)o1)c1ccc(F)c(S(=O)(=O)N2CCOCC2)c1	-12%	21	-6%	-5%	u
O=c1cnc2cnc(Oc3ccccc3)nc2n1CCc1ccccc1	-18%	x	x	x	15%
CC(/C=N\NC(=O)CN1CCN(S(=O)(=O)c2ccc(C)cc2)CC1)=C\c1ccccc1	u	-19	-19%	-20%	u
Cc1cc(C)c2nc(N3CCCC(C(=O)NCCN4CCOCC4)C3)sc2c1 (stereo unspecified)	u	-1	1%[9.24 µM]	1%	u
COc1ccc(CCNc2ncnc3sc(C(=O)N(C)C)c(C)c23)cc1OC	-15%	x	x	x	-7%[9.04 µM]
COc1ccc(N2CCN(C(=O)c3ccc(CNS(=O)(=O)c4cc(C)ccc4C)cc3)CC2)cc1	15µM*	-15	u	-15%	21µM*
COc1ccccc1OCC(=O)/C=C1/N(C)c2ccccc2C1(C)C	21µM*	-9	-27%	-19%	16µM*
COc1ccc(OC)c(C2(O)CSC(=Nc3cccnc3)N2Cc2ccco2)c1 (stereo unspecified)	18µM*	-2	2%	8%	15µM*
O=C(COC(=O)/C=C/c1ccc(OC(F)F)cc1)NC1CCCCCC1	-30%	5	6%	4%	-1%
Cc1ccc2c(c1)N(C(=O)CCC(=O)N1CCOCC1)CC(C)O2 (stereo unspecified)	-5%	3	0%	-14%	-1%
COc1ccc(CNC(=O)Cn2c(SCC(=O)N(C)c3ccccc3)nc3ccccc32)cc1	18µM*	x	x	x	u
COc1ccc(C2CC(c3ccccc3Br)=NN2c2ccc(S(N)(=O)=O)cc2)cc1 (stereo unspecified)	-16%	-24	u	u	-16%
COc1cc(OC)c(OC)cc1/C=C1\CCC/C(=C\c2cc(OC)c(OC)cc2OC)C1=O	23µM*	-56*	u	u	u
